We go through 29 compounds from PubChem BioAssay AID504545 (Broad Institute, 2011).

Each structure is given as a SMILES string. Results with a measured potency or affinity are listed apart. Results filed as inconclusive are left out. The source made the active and inactive calls. How the calls were made is not given here.

The target of the assay is Cyclin-dependent kinase 5 activator 1 (Homo sapiens) + Cyclin-dependent kinase 5 (Homo sapiens) (UniProt Q15078+Q00535). The experiment in a line: CDK5/p35 kinase inhibitors, dose response, biochemical, cherry-picked samples, set 2 (AID 504545). As to conditions: biochemical plate reader; series mostly up to 30 µM.
Sequence of Cyclin-dependent kinase 5 activator 1 (Homo sapiens) + Cyclin-dependent kinase 5 (Homo sapiens) (Q00535 whole entry, looked up): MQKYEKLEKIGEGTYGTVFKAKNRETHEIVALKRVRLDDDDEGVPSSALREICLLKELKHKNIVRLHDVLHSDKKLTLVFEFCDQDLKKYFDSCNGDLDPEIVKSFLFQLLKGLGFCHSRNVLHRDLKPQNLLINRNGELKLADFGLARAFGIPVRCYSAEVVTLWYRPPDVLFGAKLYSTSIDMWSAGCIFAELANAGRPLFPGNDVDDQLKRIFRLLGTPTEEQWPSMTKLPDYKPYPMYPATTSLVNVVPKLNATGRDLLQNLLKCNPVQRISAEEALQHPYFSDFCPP
Sequence of Cyclin-dependent kinase 5 activator 1 (Homo sapiens) + Cyclin-dependent kinase 5 (Homo sapiens) (Q15078 whole entry, looked up): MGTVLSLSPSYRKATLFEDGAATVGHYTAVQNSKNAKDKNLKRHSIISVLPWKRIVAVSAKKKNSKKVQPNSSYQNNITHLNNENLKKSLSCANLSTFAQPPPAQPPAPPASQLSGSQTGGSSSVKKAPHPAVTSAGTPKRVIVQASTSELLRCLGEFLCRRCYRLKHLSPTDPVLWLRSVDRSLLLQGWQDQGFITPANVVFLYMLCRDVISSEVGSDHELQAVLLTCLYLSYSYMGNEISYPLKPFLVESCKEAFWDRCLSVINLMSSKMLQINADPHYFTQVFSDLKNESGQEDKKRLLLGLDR
For the compound `CC(C)[C@H](CO)N(Cc1cccc(F)c1)c1nc(Nc2cccc(Cl)c2)c2ncn(C(C)C)c2n1`, the outcome was inactive.
Turning to `CC(C)C[C@H](CO)Nc1nc(N(C)c2cccc(Cl)c2)c2ncn(C(C)C)c2n1`, the result was inactive.
In the case of `Cc1nc(Nc2ccccc2)sc1C(=O)c1ccc(F)cc1` it was “inactive”; in that of `Nc1ncnc2c1ncn2C1OC(CO)C(O)C1O` (centres undefined), “inactive”; in that of `Clc1cncc(Cl)c1N/N=C/c1ccccc1`, “inactive”.
In the case of `CCN1C(=O)/C(=C2/Sc3ccc(OC)cc3N2C)SC1=Nc1cccc(O)c1` it was “inactive”; in that of `COc1ccc(C(=O)c2sc(Nc3ccccc3F)nc2N)cc1`, “inactive”.
In the case of `COc1ccc(Nc2nc(N)c(C(=O)c3ccc(F)cc3)s2)cc1` it was “inactive”; in that of `Clc1ccc(N/N=C/c2ccncc2)cc1Cl`, “inactive”; in that of `O=[N+]([O-])c1ccc2c(c1)/C(=N\O)c1ccccc1-2`, “inactive”.
Consider `Clc1cccc(Cl)c1/C=N/Nc1c(Cl)cncc1Cl`, for which the result was inactive.
The result for `COc1ccccc1C(=O)N1CCN(c2ccccn2)CC1` reads “inactive”; that for `Cc1nc(Nc2ccccc2)sc1C(=O)c1ccccc1`, “inactive”; that for `O=C(O)c1ccc(N/N=C/c2ccc(C(F)(F)F)cc2)cc1`, “inactive”.
The result for `Cc1ccc(Nc2nc(NCCO)nc3c2cnn3C)cc1Cl` reads “inactive”.
The result for `COc1ccc2ccc3ccc(OC)c(OC(C)=O)c3c2c1` reads “inactive”.
Consider `CC(=O)[C@H]1CC[C@H]2[C@@H]3CC=C4C[C@@H](OS(=O)(=O)O)CC[C@]4(C)[C@H]3CC[C@]12C`, for which the result was inactive.
The result for `CCNc1nc(Nc2ccc(C)c(Cl)c2)c2cnn(C)c2n1` reads “inactive”.
In the case of `COc1ccc2nc(C(F)(F)C(F)(F)F)c(C#N)c(N)c2c1` it was “inactive”; in that of `S=C(c1ccc(OCc2ccccc2)cc1)N1CCCC1`, “inactive”; in that of `O=C(c1ccc(F)cc1)c1cnc(Nc2ccccc2)s1`, “inactive”.
The result for `O=C(NNC(=O)c1ccccn1)c1ccc(OC(F)F)cc1` reads “inactive”; that for `O=C(c1ccc2c(c1)OCCO2)N1CCN(c2ccccn2)CC1`, “inactive”.
As to `O=C(NNC(=O)c1ccco1)c1ccccc1`, the result was inactive.
The result for `Oc1cccc(C=NNc2ccccn2)c1` reads “inactive”; that for `CN(C)N1C(N)=C(C#N)C(c2cccs2)C2=C1CCCC2=O` (centres undefined), “inactive”; that for `Clc1cnc(N/N=C/c2ccncc2)c(Cl)c1`, “inactive”.
With `COc1cccc(OC)c1C(=O)N1CCN(c2ccccn2)CC1`, the result was inactive.
The result for `Cc1ccc2[nH]c(C(F)(F)F)cc(=O)c2c1` reads “inactive”.
